This passage reports normalised cell viability results from the supplement of paper PMC6609913.

The test relates to V-C8 + BRCA2 (BRCA2-proficient hamster cells). The test can be described thus: normalised cell viability (fraction of plate median); higher = more viable cells (less toxic). The conditions noted are these: 5 µM. In a few lines: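 Hamster V-C8 cells with and without restored BRCA2 were exposed in 96-well plates to library drugs at 5 μM for 3 days (screen 1) or 6 days (screen 2). Cell viability was scored by resazurin assay, then median-plate normalised, averaging triplicate wells.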

Structures can show the parent of a compound that is named as a salt. ± gives the standard deviation of the averaged measurements. In all, about 1,300 compounds were measured (“normalised cell viability”: median about 1, lowest 2% from about 0.15 on). The list comes from a sample in which the lowest values are over-represented; it also holds similar structures and randomly drawn compounds.

Regarding `c1ccc(-c2ccc(C(c3ccccc3)n3ccnc3)cc2)cc1` (stereo not drawn) [Bifonazole], the normalised cell viability is, setting by setting: (treatment time: 3 days) 0.951 ± 0.042; (treatment time: 6 days) 0.914 ± 0.066.

For `O=C1c2c(O)ccc(O)c2C(=O)c2c(NCCNCCO)ccc(NCCNCCO)c21` [Mitoxantrone dihydrochloride], the normalised cell viability (treatment time: 3 days) was 0.123 ± 0.0098 and the normalised cell viability (treatment time: 6 days) was 0.124 ± 0.0098.

Consider `COC(=O)Nc1nc2ccc(SC(C)C)cc2[nH]1` [Methiazole], for which the normalised cell viability runs as follows: (treatment time: 3 days) 0.231 ± 0.016; (treatment time: 6 days) 0.245 ± 0.017.

Regarding `O=C1c2cccc(O)c2C(=O)c2c(O)cccc21` [1,8-Dihydroxyanthraquinone], the normalised cell viability (treatment time: 3 days) was 0.853 ± 0.051 and the normalised cell viability (treatment time: 6 days) is 0.914 ± 0.076.

Turning to `COC(=O)Nc1nc2cc(Sc3ccccc3)ccc2[nH]1` [Fenbendazole], the normalised cell viability stood at 0.183 ± 0.0078 (treatment time: 3 days) and 0.179 ± 0.017 (treatment time: 6 days).

For `CC[N+](C)(C)Cc1ccccc1Br` [Bretylium tosylate], the normalised cell viability (treatment time: 3 days) was found to be 0.9932 ± 0.0068 and the normalised cell viability (treatment time: 6 days) stood at 0.977 ± 0.013.

Regarding `Cc1onc(-c2c(F)cccc2Cl)c1C(=O)N[C@@H]1C(=O)N2[C@@H]1SC(C)(C)[C@@H]2C(=O)O` [Flucloxacillin sodium], the normalised cell viability is, setting by setting: (treatment time: 3 days) 1.02 ± 0.065; (treatment time: 6 days) 0.984 ± 0.016.

Regarding `CC(C)NCC(O)c1ccc(O)c(O)c1` (single isomer, unassigned; (+)) [(+)-Isoproterenol (+)-bitartrate salt], the normalised cell viability (treatment time: 3 days) is 1 ± 0.048 and the normalised cell viability (treatment time: 6 days) amounted to 1.05 ± 0.07.

`CCc1cccc2c3c([nH]c12)C(CC)(CC(=O)O)OCC3` (stereo not drawn) [Etodolac]: the normalised cell viability reads like this: (treatment time: 3 days) 0.922 ± 0.034; (treatment time: 6 days) 1.04 ± 0.084.

With `NCCc1c[nH]cn1` [Histamine dihydrochloride], the normalised cell viability is, setting by setting: (treatment time: 3 days) 0.994 ± 0.016; (treatment time: 6 days) 0.991 ± 0.064.

`NCC[C@H](O)C(=O)N[C@@H]1C[C@H](N)[C@@H](O[C@H]2O[C@H](CN)[C@@H](O)[C@H](O)[C@H]2O)[C@H](O)[C@H]1O[C@H]1O[C@H](CO)[C@@H](O)[C@H](N)[C@H]1O` [Amikacin hydrate]: the normalised cell viability reads like this: (treatment time: 3 days) 0.584 ± 0.023; (treatment time: 6 days) 0.699 ± 0.089.

In the case of `CC(C)(O/N=C(\C(=O)N[C@@H]1C(=O)N2C(C(=O)[O-])=C(C[n+]3ccccc3)CS[C@H]12)c1csc(N)n1)C(=O)O` [Ceftazidime pentahydrate], the normalised cell viability is, setting by setting: (treatment time: 3 days) 1.03 ± 0.011; (treatment time: 6 days) 1 ± 0.039.

As to `C=C1/C(=C\C=C2/CCC[C@]3(C)[C@@H]([C@H](C)CCCC(C)C)CC[C@@H]23)C[C@@H](O)C[C@@H]1O` [Alfacalcidol], the normalised cell viability reads like this: (treatment time: 3 days) 0.751 ± 0.062; (treatment time: 6 days) 0.719 ± 0.094.

As to `CC(C)NCC(O)c1cc(O)cc(O)c1` (stereo not drawn) [Metaproterenol sulfate, orciprenaline sulfate], the normalised cell viability reads like this: (treatment time: 3 days) 1.03 ± 0.023; (treatment time: 6 days) 1.04 ± 0.02.

Regarding `Cc1ccc(Cl)c(Nc2ccccc2C(=O)O)c1Cl` [Meclofenamic acid sodium salt monohydrate], the normalised cell viability by setting is: (treatment time: 3 days) 1.02 ± 0.068; (treatment time: 6 days) 1.08 ± 0.084.

With `Nc1nc(NC2CC2)c2ncn([C@H]3C=C[C@@H](CO)C3)c2n1` [Abacavir Sulfate], the normalised cell viability by setting is: (treatment time: 3 days) 1.04 ± 0.02; (treatment time: 6 days) 1.07 ± 0.034.

In the case of `C[C@H]1O[C@H](O[C@H]2[C@H](O)[C@@H](O)[C@@H](O[C@H]3[C@H](O)[C@@H](O)C(O)O[C@@H]3CO)O[C@@H]2CO)[C@H](O)[C@@H](O)[C@@H]1N[C@H]1C=C(CO)[C@@H](O)[C@H](O)[C@H]1O` (stereo partly drawn) [Acarbose], the normalised cell viability was found to be 0.928 ± 0.072 (treatment time: 3 days) and 1.03 ± 0.056 (treatment time: 6 days).

Turning to `CC[C@H](C)C(=O)O[C@H]1CCC=C2C=C[C@H](C)[C@H](CC[C@@H]3C[C@@H](O)CC(=O)O3)[C@H]21` [Mevastatin], the normalised cell viability by setting is: (treatment time: 3 days) 0.246 ± 0.0034; (treatment time: 6 days) 0.23 ± 0.011.

With `N=C(N)NCC1COC2(CCCCC2)O1` (stereo not drawn) [Guanadrel sulfate], the normalised cell viability was 1.06 ± 0.038 (treatment time: 3 days) and 1.03 ± 0.041 (treatment time: 6 days).

With `O=C(O)CCC(=O)Nc1ccc(S(=O)(=O)Nc2nccs2)cc1` [Succinylsulfathiazole], the normalised cell viability is 0.979 ± 0.083 (treatment time: 3 days) and 1.04 ± 0.04 (treatment time: 6 days).

As for `CCN(CC)CCc1nc(-c2ccccc2)no1` [Oxalamine citrate salt], the normalised cell viability reads like this: (treatment time: 3 days) 1 ± 0.018; (treatment time: 6 days) 1.01 ± 0.03.

Regarding `Clc1ccc(C(c2ccccc2Cl)C(Cl)Cl)cc1` (stereo not drawn) [Mitotane], the normalised cell viability was found to be 1.02 ± 0.035 (treatment time: 3 days) and 1.01 ± 0.076 (treatment time: 6 days).

Take `CC[C@@H](CO)NCCN[C@@H](CC)CO` [Ethambutol dihydrochloride]: the normalised cell viability (treatment time: 3 days) amounted to 1.05 ± 0.058 and the normalised cell viability (treatment time: 6 days) was 1 ± 0.011.

`Clc1ccc(CO/N=C(\Cn2ccnc2)c2ccc(Cl)cc2Cl)c(Cl)c1` [Oxiconazole Nitrate]: the normalised cell viability by setting is: (treatment time: 3 days) 1.07 ± 0.16; (treatment time: 6 days) 0.675 ± 0.12.

For `O=C(OCCOCCO)c1ccccc1Nc1cccc(C(F)(F)F)c1` [Etofenamate], the normalised cell viability is, setting by setting: (treatment time: 3 days) 0.988 ± 0.045; (treatment time: 6 days) 0.987 ± 0.061.

`CCN(CC)CCN[C@@H](C(=O)OCCC(C)C)c1ccccc1` [Camylofine chlorhydrate]: the normalised cell viability runs as follows: (treatment time: 3 days) 0.957 ± 0.014; (treatment time: 6 days) 0.998 ± 0.096.

Turning to `CCCCCCCCCCCCCCCC[N+](C)(C)CCN(Cc1ccc(OC)cc1)c1ncccn1` [Thonzonium bromide], the normalised cell viability is 0.787 ± 0.094 (treatment time: 3 days) and 0.74 ± 0.19 (treatment time: 6 days).

For the molecule `CN[C@H](CC(C)C)C(=O)N[C@H]1C(=O)N[C@@H](CC(N)=O)C(=O)N[C@H]2C(=O)N[C@H]3C(=O)N[C@H](C(=O)N[C@H](C(=O)O)c4cc(O)cc(O)c4-c4cc3ccc4O)[C@H](O)c3ccc(c(Cl)c3)Oc3cc2cc(c3O[C@@H]2O[C@H](CO)[C@@H](O)[C@H](O)[C@H]2O[C@H]2C[C@](C)(N)[C@H](O)[C@H](C)O2)Oc2ccc(cc2Cl)[C@H]1O` [Vancomycin hydrochloride], the normalised cell viability reads like this: (treatment time: 3 days) 0.177 ± 0.0067; (treatment time: 6 days) 0.17 ± 0.018.

As to `CCCCCCCCNC(C)C(O)c1ccc(SC(C)C)cc1` (stereo not drawn) [Suloctidil], the normalised cell viability by setting is: (treatment time: 3 days) 0.653 ± 0.045; (treatment time: 6 days) 0.743 ± 0.068.

In the case of `COc1ccc(C2CNC(=O)C2)cc1OC1CCCC1` (stereo not drawn) [Rolipram], the normalised cell viability reads like this: (treatment time: 3 days) 0.985 ± 0.037; (treatment time: 6 days) 1.15 ± 0.22.

Take `Nc1c2ccccc2nc2ccccc12` [Aminacrine]: the normalised cell viability was found to be 0.139 ± 0.0043 (treatment time: 3 days) and 0.156 ± 0.024 (treatment time: 6 days).

In the case of `CC(C)Cn1cnc2c(N)nc3ccccc3c21` [Imiquimod], the normalised cell viability is, setting by setting: (treatment time: 3 days) 1.02 ± 0.042; (treatment time: 6 days) 1.019 ± 0.0077.

Regarding `CCC1NC(=O)c2cc(S(N)(=O)=O)c(Cl)cc2N1` (stereo not drawn) [Quinethazone], the normalised cell viability (treatment time: 3 days) stood at 0.989 ± 0.058 and the normalised cell viability (treatment time: 6 days) is 0.989 ± 0.073.

For the molecule `C=CCOC(Cn1ccnc1)c1ccc(Cl)cc1Cl` (stereo not drawn) [Enilconazole], the normalised cell viability by setting is: (treatment time: 3 days) 0.985 ± 0.021; (treatment time: 6 days) 1.04 ± 0.013.
